Calls of active or inactive are those of the source. Rule for the calls: active = hit-call score of the fitted dose curve at least 0.9, where 1 is the maximum; inactive = score below 0.9.

The target in this test is Hepatocyte nuclear factor 6 (Homo sapiens) (UniProt Q9UBC0). Briefly: ATG_HNF6_CIS: Attagene CIS-FACTORIAL HepG2 Assay for human Hepatocyte Nuclear Factor 6 (HNF6) (AID 2282952). As to conditions: HepG2 Attagene cis-factorial HNF6 reporter transcription; actives raise or lower the signal. The method, then: ATG_CIS is a cell-based, multiplexed-readout assay that uses HepG2, a human liver cell line, with measurements taken at 24 hours after chemical dosing in a 24-well plate.ATG_HNF6_CIS is one of 52 assay component(s) measured or calculated from the ATG_CIS assay. It is designed to make measurements of mRNA induction, a form of inducible reporter, as detected with fluorescence intensity signals by Reverse transcription polymerase chain reaction (RT-PCR) and Capillary electrophoresis technology.Data from the assay component ATG_HNF6_CIS was analyzed into 1 assay endpoint. This assay endpoint, ATG_HNF6_CIS, was analyzed with bidirectional fitting relative to DMSO as the negative control and baseline of activity. Using a type of inducible reporter, measures of mRNA for gain or loss-of-signal activity can be used to understand the reporter gene at the transcription factor-level as they relate to the gene ONECUT1. Furthermore, this assay endpoint can be referred to as a primary readout, because this assay has produced multiple assay endpoints where this one serves a reporter gene function. To generalize the intended target to other relatable targets, this assay endpoint is annotated to the dna binding intended target family, where the subfamily is homeobox protein.
Chain of Hepatocyte nuclear factor 6 (Homo sapiens) (Q9UBC0 whole entry, looked up): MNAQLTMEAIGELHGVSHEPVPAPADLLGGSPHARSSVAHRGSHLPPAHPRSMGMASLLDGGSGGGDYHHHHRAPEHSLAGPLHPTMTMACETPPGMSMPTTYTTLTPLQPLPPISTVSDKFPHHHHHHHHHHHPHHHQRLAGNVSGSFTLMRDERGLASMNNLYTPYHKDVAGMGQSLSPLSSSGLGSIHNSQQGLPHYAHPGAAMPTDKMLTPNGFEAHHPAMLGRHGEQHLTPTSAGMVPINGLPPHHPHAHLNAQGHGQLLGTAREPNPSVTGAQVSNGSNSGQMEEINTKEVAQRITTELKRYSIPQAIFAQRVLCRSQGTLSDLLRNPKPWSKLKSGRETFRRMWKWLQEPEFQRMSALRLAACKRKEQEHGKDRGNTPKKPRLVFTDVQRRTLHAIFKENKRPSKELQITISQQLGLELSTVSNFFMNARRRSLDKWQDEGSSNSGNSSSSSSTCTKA
Human liver HepG2 cells are transiently transfected with multiple reporter transcription units (MRTUs) in 6-well plates using FuGene 6 reagent (Roche; 3 ml FuGene/1 mg DNA). The MRTU constructs are regulated by a cis-regulating element (promoter). […] A major difference between the CIS and TRANS system is that in CIS activities of endogenous TFs are measured, whereas the TRANS assay evaluates changes in activities of exogenous, chimeric NR-Gal4 proteins. […] At the end of 24 hour incubation, total RNA was isolated using TriZol reagent (Invitrogen). The isolated RNA is then reverse-transcribed using oligo(dT) primer and Mo-MLV reverse transcriptase (Invitrogen) with DNAse I (Ambion) treatment for 30 min. The one-tenth of the produced cDNA was amplified by PCR using Taq DNA polymerase (Invitrogen) and two reporter sequence-specific primers. The PCR products were fluorescently labeled by primer extension with 6-arboxyfluorescein (6-FAM) 5'-labeled reporter sequence-specific primer (2 min at 95 C, 20 s at 68 C and 10 min at 72 C) and these products were digested with 5U of HpaI (New England Biolabs) for 2h at 37 C. The fragments were purified using Qiaquick PCR columns (Qiagen), analyzed on an ABI 3130xL genetic analyzer (Applied Biosystems) with peak positions identified by using a set of X-rhodamine (ROX)-labeled MapMarker1000 molecular weight standards (BioVentures). The raw capillary electrophoresis data was processed using Attagraph software (Attagene).
On to `CCc1cccc(O)c1`, for which the compound was classed as inactive.
With `ClCCOCCOCCCl`, the compound was called inactive.
The result for `Nc1ccn([C@H]2CC[C@@H](CO)O2)c(=O)n1` reads “inactive”.
Turning to `CN(C)C(=O)Nc1ccccc1`, the outcome was inactive.
Take `Cc1cccc(O)c1`: the call was inactive.
The entry for `CC12CCC(C1)C(C)(C)C2O` (stereo not given) is “inactive”; for `CCCCCCCCCCCCN1CCOCC1` it is “inactive”; for `C=C(C)CCCC(C)CCO` (stereo not given) it is “inactive”.
With `CCCCOCCOC(=O)c1ccccc1C(=O)OCCOCCCC`, the compound was classed as inactive.
With `CCCCN(CCO)CCO`, the compound was called inactive.
The result for `CCCCCCCCCOS(=O)(=O)O` reads “inactive”; that for `CC(CO)c1ccccc1` (stereo not given), “inactive”.
The result for `CCCCCc1cccc(=O)o1` reads “inactive”; that for `CC(C)CCCC(C)(C)O`, “inactive”.
`CC(=O)c1ccc(O)cc1`: the compound was classed as inactive.
The entry for `C=COCC1CCC(COC=C)CC1` (stereo not given) is “inactive”; for `CCCCOC(=O)C(C)OC(=O)CCC` (stereo not given) it is “inactive”; for `C=CC(C)(CCC=C(C)C)OC(=O)CC` (stereo not given) it is “inactive”.
The entry for `O=S1(=O)CC=CC1` is “inactive”; for `[Cl][Dy]([Cl])[Cl]` it is “inactive”; for `O=[N+]([O-])c1cc(N(CCO)CCO)ccc1NCCO` it is “inactive”.
The result for `CC(C)=CC(=O)O` reads “inactive”; that for `CCOC(=O)COC(=O)c1ccccc1C(=O)OCC`, “inactive”; that for `COc1ccccc1O`, “inactive”.
With `Brc1cc(Br)cc(Br)c1`, the compound was classed as inactive.
The entry for `c1ccc(Sc2ccccc2)cc1` is “inactive”; for `CC(C)(O)C(=O)c1ccc(OCCO)cc1` it is “inactive”.
The entry for `CCCCCC#CC(=O)OC` is “inactive”.
Take `CCCCCCCC(=O)N(C)C`: the result was inactive.
Regarding `NC(=O)c1cccnc1`, the compound was classed as inactive.
As to `CCCCCCCCSCc1cc(C)c(O)c(CSCCCCCCCC)c1`, the compound was classed as inactive.
The entry for `O=C1CCCCCCCCCCCC(=O)OCCO1` is “inactive”; for `COc1cc(OC)c2ccc(=O)oc2c1` it is “inactive”.
`CCCCCCCCCCO[C@@H]1O[C@H](CO)[C@@H](O)[C@H](O)[C@H]1O`: the compound was classed as inactive.
The result for `O=C1CCC(=O)N1` reads “inactive”; that for `CCOC(=O)CC(C)C`, “inactive”; that for `CCC(=O)OCC=Cc1ccccc1`, “inactive”.
The entry for `O=Cc1ccccc1O` is “inactive”; for `CC(C)Cc1ccccc1` it is “inactive”; for `CC1(C)CC(N)CC(C)(CN)C1` (stereo not given) it is “inactive”.
